Data from paper PMC7819943, “Rice protein-binding microarrays: a tool to detect cis-acting elements near promoter regions in rice”.
The full ranking holds about 68,000 sequences; the median of “fluorescence intensity (a.u.)” is about 9,100, and the highest 2% start at about 16,000. This is one part of a sample in which the highest values are shown more often than they occur.

These sequences were tested against OsWRKY34 (Oryza sativa, UniProt Q0JBA9 1-250) (assay: protein-binding microarray (RPBM); PBS, 2% BSA, 51.3 ng/ul salmon testes DNA, 50 uM zinc acetate, 200 nM TF, 25 C, 1 h; high values mean tight binding). Settings: protein: recombinant; tags: N-terminal polyhistidine and DsRed monomer fusion (pET32a); label: CyDye5-dUTP incorporated in the synthesized complementary strand; 3' TTTTT single-stranded linker to array surface; dsDNA, one strand shown.
Summary of the method: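 Binding signal is defined as the fluorescence intensity of each feature in arbitrary units, read on an Axon 4000B scanner. Transcription factors with N-terminal polyhistidine and DsRed fusions came from E. coli BL21-CodonPlus and were purified on Ni–NTA. They were incubated at 200 nM for 1 h at 25 °C on a custom Agilent array that had been made double-stranded with Cy5-dUTP, with 50 µM zinc acetate present, and the array was washed.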

Sequence of OsWRKY34 (Q0JBA9 entry or part of it): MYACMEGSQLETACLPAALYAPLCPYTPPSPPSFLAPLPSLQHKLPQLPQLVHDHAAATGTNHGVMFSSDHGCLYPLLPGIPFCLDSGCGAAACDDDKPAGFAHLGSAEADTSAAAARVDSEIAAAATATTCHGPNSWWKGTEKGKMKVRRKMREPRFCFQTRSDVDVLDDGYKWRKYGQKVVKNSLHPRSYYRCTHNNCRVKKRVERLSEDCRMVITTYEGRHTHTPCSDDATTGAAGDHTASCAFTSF

Sequence	binding signal
TTCTTCCCAGATCGTGCTTCTCCCACTCGGATCAGCCGCCCGGAGTCACCTAGTGCAG	8110 fluorescence intensity (a.u.)
CTGGGTGTTCAGATATATTACTAGAGGTCATACCATACAACGGAGTCACCTAGTGCAG	8130 fluorescence intensity (a.u.)
CCACCTGCTCGCCGTCGACGCCGCCCTCGCCATCTTCAATCGGAGTCACCTAGTGCAG	12800 fluorescence intensity (a.u.)
GGTTGGTGTGGACCTTGCCCATTGTGAAACTTTGGTCAAACGGAGTCACCTAGTGCAG	8070 fluorescence intensity (a.u.)
TCAAACATTTAAAAAAAAAGTCAACGGCGTCAAATATTTTCGGAGTCACCTAGTGCAG	8470 fluorescence intensity (a.u.)
ATTTTTTTTCTAGTCAAACTTTGTTAAGTTTGACCAAAATCGGAGTCACCTAGTGCAG	9790 fluorescence intensity (a.u.)
CCGCTCTGATTCGCAAACTATAACACCAAACAAACGGGCGCGGAGTCACCTAGTGCAG	20100 fluorescence intensity (a.u.)
GGCGCTTCTAGGGTTTGGTGGGGTTCGGGCGGGCGCGCCGCGGAGTCACCTAGTGCAG	15600 fluorescence intensity (a.u.)
CAATTTTAGTTCAATCTTGGGTGTTTTCGCATGGTTCTCTCGGAGTCACCTAGTGCAG	8180 fluorescence intensity (a.u.)
CGTCCAACTTTGATCGTCCGTTTTATTTGAATTTTTTTATCGGAGTCACCTAGTGCAG	11200 fluorescence intensity (a.u.)
GTGTAGATTGATTGGTTCTTGGTGGTGGTGGTGGTGGATCCGGAGTCACCTAGTGCAG	22200 fluorescence intensity (a.u.)
CGGGGAGTCGTTGCTGTTCTTGTTCTTGGTCGAGGTTGAGCGGAGTCACCTAGTGCAG	14500 fluorescence intensity (a.u.)
AAATGTTTGACGCCGTTGACTTTTTTAAACATGTTTGACCCGGAGTCACCTAGTGCAG	33600 fluorescence intensity (a.u.)
TCCATCCCATTCCCGCCATCTCTGCATCTTCTTCTTCTTCCGGAGTCACCTAGTGCAG	9910 fluorescence intensity (a.u.)
CCTGATCGGATTTGGTTGGCTGGTGCTCTAGATGATGTACCGGAGTCACCTAGTGCAG	8170 fluorescence intensity (a.u.)
TGTTATATTTGTATTTGTGCTTTGCTTCTTCTAGGCTTTTCGGAGTCACCTAGTGCAG	8740 fluorescence intensity (a.u.)
ATCGCGAAGTTCGCGACCCGATTCCTCTCCGCCCGCCATGCGGAGTCACCTAGTGCAG	8380 fluorescence intensity (a.u.)
TGCTCTTTTTTTCTTGATTATAACCTTCCGGGGTAGTTTTCGGAGTCACCTAGTGCAG	8720 fluorescence intensity (a.u.)
GTGGTGGTGGTGGTGGTGGTGGCGGCGGCGGCCGGCCATGCGGAGTCACCTAGTGCAG	20000 fluorescence intensity (a.u.)
AAATTCAAACTAGTTTCTACATAGCCTCTTTTCTCTATTTCGGAGTCACCTAGTGCAG	10900 fluorescence intensity (a.u.)
ATATCGAAATTGATGCTTGACCAGTCAACACTACTTAATCCGGAGTCACCTAGTGCAG	9070 fluorescence intensity (a.u.)
TTCCTTTTTTCCCGCCCGTTCCTTTTTTGTTTGTTATGTTCGGAGTCACCTAGTGCAG	15700 fluorescence intensity (a.u.)

Sequence	binding signal
GAATTTTTTTTTCGTTTTTTTCAATTCGTTATTCTTTTCTCGGAGTCACCTAGTGCAG	12300 fluorescence intensity (a.u.)
TATTCACGGCTGCACTTATTTTGGGACGGAGGTAGTATTTCGGAGTCACCTAGTGCAG	8070 fluorescence intensity (a.u.)
TTGATTCCGTGTCGCATATCTGTCTTAATTTCGTGGAAGGCGGAGTCACCTAGTGCAG	9570 fluorescence intensity (a.u.)
TGTCAACCCGCGCCTCCGATTTCTCCAGCTTTTCTTTCCCCGGAGTCACCTAGTGCAG	12800 fluorescence intensity (a.u.)
TTGGTTGCATGTTTTTTCACGTAAAATCTTAATTTTTGCACGGAGTCACCTAGTGCAG	8150 fluorescence intensity (a.u.)
TATGTGCTAAAAAGTCAACGGTGTCAAACATTTCGAAACGCGGAGTCACCTAGTGCAG	14000 fluorescence intensity (a.u.)
AACCTTTTCTTTCTTTCTTCACTTTGGTTGCGTTGCGTCTCGGAGTCACCTAGTGCAG	24200 fluorescence intensity (a.u.)
GTGCATGTGTAGGGAGGGCACAATGGAGGGGTGTTTTTTTCGGAGTCACCTAGTGCAG	15000 fluorescence intensity (a.u.)
AATGTATGACGCCGTTGACTTTTTGACCAACGTTTGACTACGGAGTCACCTAGTGCAG	36100 fluorescence intensity (a.u.)
CTCTCTAACTGCAGATTTCCCTCCCCTTTCAACGCGCGCGCGGAGTCACCTAGTGCAG	8110 fluorescence intensity (a.u.)
ACCCCATTTTTTTTGAAAATTCTCGAATTTTATTTTTTTTCGGAGTCACCTAGTGCAG	8750 fluorescence intensity (a.u.)
CTCTGACTCTCTGTTCCAATTCCCACACGTTTCTCTCGCGCGGAGTCACCTAGTGCAG	14800 fluorescence intensity (a.u.)
CGTCGTGGCGGGTTCATCGGGAGGGGATTATTGATTTAGTCGGAGTCACCTAGTGCAG	21100 fluorescence intensity (a.u.)
TTGGTAGAGTTGTCCGTTTGGATTTTGGCCTCCCTTTTTTCGGAGTCACCTAGTGCAG	8380 fluorescence intensity (a.u.)
AACATAAACACACATCATTTCCTGTCCCTTGCACGCTACGCGGAGTCACCTAGTGCAG	10000 fluorescence intensity (a.u.)
GACCTGTCTACCGCCGCCCTAGTGACTAATGTTGACCACACGGAGTCACCTAGTGCAG	12000 fluorescence intensity (a.u.)
TAGTTGTTGTTGTTGTTATTTGTTAATTGGGCCTTGTTCACGGAGTCACCTAGTGCAG	12300 fluorescence intensity (a.u.)
ATATATATATATATATATATATATATATATAATCTCTCCTCGGAGTCACCTAGTGCAG	9910 fluorescence intensity (a.u.)
TGTATGATGCTGTTGACTTTTTATCCAACGTTTGACCATCCGGAGTCACCTAGTGCAG	21200 fluorescence intensity (a.u.)
CCCGGCCTTAGCATACTATTATTTTAGCACTAATCTTAACCGGAGTCACCTAGTGCAG	9300 fluorescence intensity (a.u.)
GTTTTTCATATTTGACGATCAAACGGTGGTTTTAAAACTTCGGAGTCACCTAGTGCAG	8140 fluorescence intensity (a.u.)
